# Compounds with a hit are over-represented: about 3.5% of the library has one in this group of screens.
# Anthrax LF inh2 – anthrax lethal factor protease inhibition | multiplex microsphere protease cleavage assay, LF | inhibition, % at 10 µM | 360,000 tested, 0.12% active | AID 588501; note: plate controls were buffer without enzyme for full effect and enzyme alone for no effect
# BoNT-A LC inh2 – BoNT A light chain protease inhibition. inhibition, % at 10 µM. multiplex microsphere protease substrate cleavage, flow cytometry. 360,000 tested, 0.17% active; note: plate controls were buffer without enzyme for full effect and enzyme alone for no effect
# BoNT-F LC inh – blocks Botulinum neurotoxin F light chain protease | AID 588497 | 360,000 tested, 0.22% active | Multiplex microsphere protease cleavage assay, flow cytometry | inhibition, % at 10 µM; in the data active = inhibition above about 35%, passing the limit was not always enough; inconclusive = no clear call, values can overlap the other calls; note: plate controls were buffer without enzyme for full effect and enzyme alone for no effect
# Bead autofluor – counter-screen for toxin protease inhibitors: compound fluorescence; compound autofluorescence counterscreen, microsphere flow cytometry; hits give high values; fluorescence intensity (test concentration not listed); 360,000 tested, 3.1% active; in the data active = fluorescence intensity above about 16000; inconclusive = no clear call, values can overlap the other calls
# An asterisk follows results filed as active; ? = inconclusive. Cut-off read from the data, not from the text of the source, unless noted: active = inhibition above about 30%; inconclusive = no clear call, values can overlap the other calls; inactive = below that.
SMILES,Anthrax LF inh2,BoNT-A LC inh2,BoNT-F LC inh,Bead autofluor
CN(C)c1nc2n(c(=O)n1)CCS2,-3,0,-6,3435
O=C(Cc1ccc(-n2c(=S)[nH]c3ccccc3c2=O)cc1)N1CCN(c2ccccc2)CC1,-6,-1,-2,22575*
Cc1ccnc(N2CCC(C(=O)Nc3nnc(C)s3)CC2)n1,-6,-2,-8,?
Cc1nn(C)cc1CNC(=O)c1ccccc1Br,-2,?,2,16520*
Cc1cc(C)cc(N=c2c([N+](=O)[O-])nn(-c3cccc(Cl)c3)n2O)c1,0,1,1,22853*
Cc1ccc(C2OCC3(CO2)COC(c2ccc(C)cc2)OC3)cc1 (stereo not drawn),2,0,-6,2479
O=C(NCc1ccc2c(c1)OCO2)c1ccco1,2,0,-2,4800
O=S(=O)(/N=C/c1c(O)ccc2ccccc12)c1ccccc1,2,-1,42*,3955
CCCCN(C=O)c1c(CC)nc2c(OCc3ccc(S(C)(=O)=O)cc3)cccn12,2,0,-3,3668
Nn1c(SCC(=O)Nc2ccc(F)cc2)nnc1-c1cccnc1,2,?,14,19014*
COc1ccc(CN2C(=O)C(O)(CC(=O)c3ccc4c(c3)OCO4)c3ccccc32)cc1OC (stereo not drawn),-4,5,4,22009*
CS(=O)(=O)N1CCc2ccc(NC(=O)C3CCCO3)cc2C1 (stereo not drawn),-2,0,4,6379
CC1CCCC(NC(=O)CSc2nnc(-c3cccnc3)o2)C1C (stereo not drawn),-4,1,0,5162
CC1CC(CC(C)C(=O)Nc2nncs2)C(=O)O1 (stereo not drawn),1,?,2,22855*
CCOC(=O)N(C)c1ccc(C(O)(C(=O)OCC)C(F)(F)F)cc1 (stereo not drawn),-1,-1,0,22785*
COc1ccc(CN(CCC#N)C(=S)NC(=O)c2ccccc2)cc1,0,0,0,2689
CCc1cc(C(=O)NNC(=S)NCc2ccccc2)cs1,-1,0,1,11564
CCCCNC(=S)NCc1ccc2c(c1)cc(C)n2C,-42,30*,-76,3100
Cc1ccsc1/C=C1\SC(=S)N(CC2CCCO2)C1=O (stereo not drawn),32*,35*,7,4396
Cn1c(SCc2nc(-c3ccc(Cl)cc3)no2)nnc1-c1cccs1,-2,2,1,15475
Cn1c(=O)oc2cc(S(=O)(=O)N3CCC(C(=O)N4CC=C(c5ccccc5)CC4)CC3)ccc21,-9,0,-3,4025
CCC(Sc1ncccc1C(=O)OC(C)C)C(=O)N1CCOCC1 (stereo not drawn),-10,?,-2,22945*
CCOC(=O)c1c(C)[nH]c(C)c1S(=O)(=O)NCc1cc(C)ccc1C,-2,1,2,5705
COc1ccc(N2CC2c2ccncc2)cc1 (stereo not drawn),3,0,-5,3581
O=C1CC(Nc2ccc(N3CCOCC3)cc2)C(=O)N1Cc1ccccc1 (stereo not drawn),-3,-2,-8,22615*
SMILES,Anthrax LF inh2,BoNT-A LC inh2,BoNT-F LC inh,Bead autofluor
O=C(NC[C@@H]1CCCO1)c1cccc2c1C(=O)c1ccc(N3CCOCC3)cc1S2(=O)=O,-2,0,1,3924
Cc1ccc(S(=O)(=O)/C(C#N)=C/c2c(N3CCC(C(N)=O)CC3)nc3c(C)cccn3c2=O)cc1,12,3,10,8291
COC(=O)c1ccc2c(c1)N(Cc1ccccc1F)C(=O)c1ccccc1S2=O (stereo not drawn),-3,0,-6,4517
O=C(Oc1coc(CSc2nnc(NC(=O)C3CC3)s2)cc1=O)c1ccccc1,1,63*,0,2569
Cc1ccc(S(=O)(=O)N2CCC(C(=O)NCCN3CCCCCC3)CC2)cc1,-2,?,-16,18618*
CC(=C1C(=O)c2ccccc2C1=O)N1CCC(C(N)=O)(N2CCCCC2)CC1,-6,-1,-2,23736*
COc1ccc(NC(C)=O)cc1NC(=O)CSc1nnc(-c2ccccc2)n1N,-2,-1,-1,10659
O=C(COc1ccccc1)NC1CCN(Cc2ccccc2)CC1,-1,?,-1,17241*
CCOc1ccc(C(=O)N2CCN(c3cccc(C)c3C)CC2)cc1,-1,-2,-6,17197*
O=C(c1ccncc1)c1ccc(N2CCN(C3CC(=O)N(Cc4cccs4)C3=O)CC2)cc1 (stereo not drawn),-1,-2,-12,5581
COC(=O)Nc1ccc(Oc2ccccc2)cc1,1,-6,-5,21537*
Cn1c(CN2CCCC2)nc2cc(NC(=O)c3ccc(Cl)cc3)ccc21,-6,1,0,3884
Cc1cccc(Cc2c(C)nc3c(C(=O)NCc4ccco4)cnn3c2C)c1,-5,1,-1,23199*
